Holding throughout (assay): PBM; 200 nM protein, PBS
What all share (settings): dsDNA, one strand shown

In assay [1] the target is NKX2-5 (Homo sapiens, UniProt P52952 125-210, R139K).
Assay [2] addresses NKX2-5 (Homo sapiens, UniProt P52952 125-210).
Another assay has as its target PITX2 (Homo sapiens, UniProt Q99697 72-157).
Assay [3] addresses NKX3-2 (Homo sapiens, UniProt P78367 192-278, P234S).
In assay [4] the target is NKX3-2 (Homo sapiens, UniProt P78367 192-278).
The next assay addresses T1, NKX2-6 (Homo sapiens, UniProt A6NCS4 118-204, F151L).
T1 sequence: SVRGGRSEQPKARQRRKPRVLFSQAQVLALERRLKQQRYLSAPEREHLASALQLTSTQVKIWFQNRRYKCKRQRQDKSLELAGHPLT

NKX2-5 (Homo sapiens, UniProt P52952 125-210), sequence (P52952 125-210): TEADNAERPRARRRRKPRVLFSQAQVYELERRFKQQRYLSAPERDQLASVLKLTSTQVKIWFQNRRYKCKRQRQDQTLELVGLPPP
NKX2-5 (Homo sapiens, UniProt P52952 125-210, R139K), sequence (P52952 125-210 R139K): as the sequence (P52952 125-210) above, with R15K counted along it
NKX3-2 (Homo sapiens, UniProt P78367 192-278, P234S), sequence (P78367 192-278 P234S): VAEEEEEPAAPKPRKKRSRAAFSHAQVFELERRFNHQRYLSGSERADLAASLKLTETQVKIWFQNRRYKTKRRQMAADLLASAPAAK
NKX3-2 (Homo sapiens, UniProt P78367 192-278), sequence (P78367 192-278): as the sequence (P78367 192-278 P234S) above, with S43P counted along it

As for AGTACTCG, the binding signal in the assay with NKX2-5 [1] was 11.5 upbm affinity estimate (log intensity, higher = more binding, comparable within an allelic series); with NKX2-5 [2] it was 11.3 upbm affinity estimate (log intensity, higher = more binding, comparable within an allelic series).

As for CGCGCAGC, the binding signal is 8.7 upbm affinity estimate (log intensity, higher = more binding, comparable within an allelic series) with NKX2-5 [1] and 8.72 upbm affinity estimate (log intensity, higher = more binding, comparable within an allelic series) with NKX2-5 [2].

On to CGGGTGGC, for which the binding signal was 8.45 upbm affinity estimate (log intensity, higher = more binding, comparable within an allelic series) with NKX2-5 [1] and 8.57 upbm affinity estimate (log intensity, higher = more binding, comparable within an allelic series) with NKX2-5 [2].

As to GGCTCTTA, the binding signal is 11.7 upbm affinity estimate (log intensity, higher = more binding, comparable within an allelic series) with NKX2-5 [1] and 11.6 upbm affinity estimate (log intensity, higher = more binding, comparable within an allelic series) in the assay with NKX2-5 [2].

In the case of CACAAGAG, the binding signal with NKX2-5 [1] is 11.1 upbm affinity estimate (log intensity, higher = more binding, comparable within an allelic series); with NKX2-5 [2], 11 upbm affinity estimate (log intensity, higher = more binding, comparable within an allelic series).

Turning to CCCTTGAC, the binding signal in the assay with NKX2-5 [1] is 11.1 upbm affinity estimate (log intensity, higher = more binding, comparable within an allelic series); with NKX2-5 [2], 11.1 upbm affinity estimate (log intensity, higher = more binding, comparable within an allelic series).

In the case of AACGCGGA, the binding signal with NKX2-5 [1] is 8.76 upbm affinity estimate (log intensity, higher = more binding, comparable within an allelic series); in the assay with NKX2-5 [2] it was 8.8 upbm affinity estimate (log intensity, higher = more binding, comparable within an allelic series).

Regarding CACTACAC, the binding signal in the assay with NKX2-5 [1] was 10.6 upbm affinity estimate (log intensity, higher = more binding, comparable within an allelic series); with NKX2-5 [2], 10.7 upbm affinity estimate (log intensity, higher = more binding, comparable within an allelic series).

Turning to CCGCACGG, the binding signal with NKX2-5 [1] is 8.63 upbm affinity estimate (log intensity, higher = more binding, comparable within an allelic series); in the assay with NKX2-5 [2] it was 8.62 upbm affinity estimate (log intensity, higher = more binding, comparable within an allelic series).

For AGGCGAGC, the binding signal with NKX2-5 [1] is 9.02 upbm affinity estimate (log intensity, higher = more binding, comparable within an allelic series); in the assay with NKX2-5 [2], 8.95 upbm affinity estimate (log intensity, higher = more binding, comparable within an allelic series).

As to ACTTATCG, the binding signal was 11.2 upbm affinity estimate (log intensity, higher = more binding, comparable within an allelic series) with NKX2-5 [1] and 11.2 upbm affinity estimate (log intensity, higher = more binding, comparable within an allelic series) with NKX2-5 [2].

As to ACCAAACC, the binding signal was 8.82 upbm affinity estimate (log intensity, higher = more binding, comparable within an allelic series) in the assay with NKX2-5 [1] and 8.9 upbm affinity estimate (log intensity, higher = more binding, comparable within an allelic series) with NKX2-5 [2].

For the sequence GCCGACCC, the binding signal is 8.84 upbm affinity estimate (log intensity, higher = more binding, comparable within an allelic series) in the assay with NKX2-5 [1] and 8.81 upbm affinity estimate (log intensity, higher = more binding, comparable within an allelic series) with NKX2-5 [2].

With CCGTCCCG, the binding signal in the assay with NKX2-5 [1] is 8.71 upbm affinity estimate (log intensity, higher = more binding, comparable within an allelic series); with NKX2-5 [2] it was 8.66 upbm affinity estimate (log intensity, higher = more binding, comparable within an allelic series).

In the case of ACCATGGT, the binding signal in the assay with NKX2-5 [1] is 9.14 upbm affinity estimate (log intensity, higher = more binding, comparable within an allelic series); in the assay with NKX2-5 [2] it was 9.06 upbm affinity estimate (log intensity, higher = more binding, comparable within an allelic series).

Consider CACTGCCG, for which the binding signal with NKX2-5 [1] is 9 upbm affinity estimate (log intensity, higher = more binding, comparable within an allelic series); with NKX2-5 [2], 8.89 upbm affinity estimate (log intensity, higher = more binding, comparable within an allelic series).

As for CCTGGGCA, the binding signal in the assay with NKX2-5 [1] was 8.92 upbm affinity estimate (log intensity, higher = more binding, comparable within an allelic series); with NKX2-5 [2] it was 9.12 upbm affinity estimate (log intensity, higher = more binding, comparable within an allelic series).

For the sequence CCCTGGGC, the binding signal was 8.86 upbm affinity estimate (log intensity, higher = more binding, comparable within an allelic series) with NKX2-5 [1] and 8.96 upbm affinity estimate (log intensity, higher = more binding, comparable within an allelic series) in the assay with NKX2-5 [2].

Turning to CGGTTTGC, the binding signal in the assay with NKX2-5 [1] is 8.63 upbm affinity estimate (log intensity, higher = more binding, comparable within an allelic series); with NKX2-5 [2], 8.59 upbm affinity estimate (log intensity, higher = more binding, comparable within an allelic series).

Consider AAGTGAGT, for which the binding signal with NKX2-5 [1] is 11.4 upbm affinity estimate (log intensity, higher = more binding, comparable within an allelic series); with NKX2-5 [2], 11.4 upbm affinity estimate (log intensity, higher = more binding, comparable within an allelic series).

Regarding CTCATAAG, the binding signal is 10.8 upbm affinity estimate (log intensity, higher = more binding, comparable within an allelic series) with NKX2-5 [1] and 10.9 upbm affinity estimate (log intensity, higher = more binding, comparable within an allelic series) with NKX2-5 [2].

In the case of GGCAAGCC, the binding signal is 8.94 upbm affinity estimate (log intensity, higher = more binding, comparable within an allelic series) with NKX2-5 [1] and 8.92 upbm affinity estimate (log intensity, higher = more binding, comparable within an allelic series) in the assay with NKX2-5 [2].

For the sequence ACAGCGCC, the binding signal in the assay with NKX2-5 [1] was 8.89 upbm affinity estimate (log intensity, higher = more binding, comparable within an allelic series); in the assay with NKX2-5 [2] it was 8.85 upbm affinity estimate (log intensity, higher = more binding, comparable within an allelic series).

CACAGCCG: the binding signal with NKX2-5 [1] was 8.68 upbm affinity estimate (log intensity, higher = more binding, comparable within an allelic series); with NKX2-5 [2] it was 8.68 upbm affinity estimate (log intensity, higher = more binding, comparable within an allelic series).

Take GCTGCGAC: the binding signal in the assay with NKX2-5 [1] is 8.9 upbm affinity estimate (log intensity, higher = more binding, comparable within an allelic series); with NKX2-5 [2], 8.94 upbm affinity estimate (log intensity, higher = more binding, comparable within an allelic series).

AACGTGGG: the binding signal with NKX2-5 [1] was 8.65 upbm affinity estimate (log intensity, higher = more binding, comparable within an allelic series); with NKX2-5 [2] it was 8.69 upbm affinity estimate (log intensity, higher = more binding, comparable within an allelic series).

As for CACAGCCC, the binding signal is 9.06 upbm affinity estimate (log intensity, higher = more binding, comparable within an allelic series) in the assay with NKX2-5 [1] and 9.02 upbm affinity estimate (log intensity, higher = more binding, comparable within an allelic series) with NKX2-5 [2].

Take CCCGAGGC: the binding signal in the assay with NKX2-5 [1] was 9.04 upbm affinity estimate (log intensity, higher = more binding, comparable within an allelic series); with PITX2, 8.01 upbm affinity estimate (log intensity, higher = more binding, comparable within an allelic series); with NKX3-2 [3], 10.3 upbm affinity estimate (log intensity, higher = more binding, comparable within an allelic series); in the assay with NKX2-5 [2], 9.06 upbm affinity estimate (log intensity, higher = more binding, comparable within an allelic series); with NKX3-2 [4] it was 10.4 upbm affinity estimate (log intensity, higher = more binding, comparable within an allelic series).

As to CCCGTAGC, the binding signal with NKX2-5 [1] is 8.54 upbm affinity estimate (log intensity, higher = more binding, comparable within an allelic series); with NKX2-5 [2], 8.55 upbm affinity estimate (log intensity, higher = more binding, comparable within an allelic series).

For the sequence AAGTAGGG, the binding signal with NKX2-5 [1] was 10.9 upbm affinity estimate (log intensity, higher = more binding, comparable within an allelic series); in the assay with NKX2-5 [2], 10.9 upbm affinity estimate (log intensity, higher = more binding, comparable within an allelic series).

GCAAAGTA: the binding signal in the assay with NKX2-5 [1] was 10.7 upbm affinity estimate (log intensity, higher = more binding, comparable within an allelic series); with NKX2-5 [2], 10.8 upbm affinity estimate (log intensity, higher = more binding, comparable within an allelic series).

For the sequence ACGGTCCA, the binding signal in the assay with NKX2-5 [1] was 8.85 upbm affinity estimate (log intensity, higher = more binding, comparable within an allelic series); with NKX3-2 [3], 10.5 upbm affinity estimate (log intensity, higher = more binding, comparable within an allelic series); in the assay with NKX2-5 [2] it was 8.85 upbm affinity estimate (log intensity, higher = more binding, comparable within an allelic series); in the assay with NKX3-2 [4], 10.5 upbm affinity estimate (log intensity, higher = more binding, comparable within an allelic series).

CCGAGCCA: the binding signal is 9.01 upbm affinity estimate (log intensity, higher = more binding, comparable within an allelic series) with NKX2-5 [1] and 9.05 upbm affinity estimate (log intensity, higher = more binding, comparable within an allelic series) with NKX2-5 [2].

For the sequence CAAGTGCC, the binding signal with NKX2-5 [1] was 12.3 upbm affinity estimate (log intensity, higher = more binding, comparable within an allelic series); in the assay with NKX2-6 it was 10.6 upbm affinity estimate (log intensity, higher = more binding, comparable within an allelic series).

On to CGACACTC, for which the binding signal in the assay with NKX2-5 [1] is 10.6 upbm affinity estimate (log intensity, higher = more binding, comparable within an allelic series); with NKX2-5 [2], 10.5 upbm affinity estimate (log intensity, higher = more binding, comparable within an allelic series).

Take CCGCAGTC: the binding signal in the assay with NKX2-5 [1] was 8.8 upbm affinity estimate (log intensity, higher = more binding, comparable within an allelic series); in the assay with NKX2-5 [2] it was 8.72 upbm affinity estimate (log intensity, higher = more binding, comparable within an allelic series).

Regarding AATCTTGA, the binding signal was 10.5 upbm affinity estimate (log intensity, higher = more binding, comparable within an allelic series) with NKX2-5 [1] and 10.5 upbm affinity estimate (log intensity, higher = more binding, comparable within an allelic series) with NKX2-5 [2].

For the sequence CGGCCAGC, the binding signal with NKX2-5 [1] is 8.6 upbm affinity estimate (log intensity, higher = more binding, comparable within an allelic series); in the assay with NKX2-5 [2], 8.71 upbm affinity estimate (log intensity, higher = more binding, comparable within an allelic series).

As for TCTGCAGA, the binding signal is 9.09 upbm affinity estimate (log intensity, higher = more binding, comparable within an allelic series) in the assay with NKX2-5 [1] and 9.04 upbm affinity estimate (log intensity, higher = more binding, comparable within an allelic series) with NKX2-5 [2].

As for AGCCACTC, the binding signal was 11.6 upbm affinity estimate (log intensity, higher = more binding, comparable within an allelic series) with NKX2-5 [1] and 11.5 upbm affinity estimate (log intensity, higher = more binding, comparable within an allelic series) in the assay with NKX2-5 [2].
